# Results published in PubChem BioAssay (NCI).
# The panel holds about 83,000 compounds, 20% with a hit somewhere; the sample as a whole holds those more often.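 Note: values are percent growth. 100 is the growth of untreated cells, values between 100 and 0 indicate rising inhibition; between -100 and 0 indicates cell death.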 Values without a mark were called inactive. The source made the active and inactive calls. Rule for the calls: active = growth percent below 10; inactive = the rest.
# Test system: NCI-H23 lung
# Test: NCI-60 one-dose screen, 48 h (100 = growth as untreated, 0 = no growth, -100 = all killed)
# Settings: 10 µM unless noted
row,SMILES,growth
1,C#CCOc1ccc2ncnc(Nc3cccc(NC(=O)C=C)c3)c2c1,80.7%
2,Nc1ncnc2c1N=C(c1ccc3c(c1)OCO3)CC(c1ccc([N+](=O)[O-])cc1)N2 (stereo not given),74.7%
3,CCCCN1C(=O)/C(=c2\sc3n(c2=O)C2C(NN=3)N(CC)C(=O)N2CC)c2ccccc21 (stereo not given),25%
4,CCOC(=O)C1=NN(c2ccccc2)C(=O)/C1=C\N1C(=O)CC(=O)NC1=S,99%
5,O=C(N/N=C/c1ccc(F)cc1)c1ccc(C(F)(F)F)nc1Nc1cccc(C(F)(F)F)c1,11.3%
6,Cc1ccc(-c2csc(NC(=O)CN3CCN(c4cc5c(cc4F)c(=O)c(C(=O)O)cn5C4CC4)CC3)n2)cc1,4.26% (active)
7,Clc1ccc(Sc2cnc(-c3ccccc3)o2)cc1,95.5%
8,COc1ccc(-c2cc(-c3ccc(Cl)cc3)c(C#N)c(=O)n2CCCCC(=O)Nc2ccccc2N)cc1,63.4%
9,C=C(C)[C@@H]1CC[C@]2(C(=O)O)CC[C@]3(C)[C@H](CC[C@@H]4[C@@]5(C)C[C@@H](Cc6cn(CCO[C@@H]7O[C@H](COC(C)=O)[C@H](OC(C)=O)[C@H](OC(C)=O)[C@H]7OC(C)=O)nn6)[C@H](O)C(C)(C)[C@@H]5CC[C@]43C)[C@@H]12,60.5%
10,S=C1CCSC(=S)N1CCCN1C(=S)CCSC1=S,81.1%
11,O=C(COc1ccc(-c2nc3ccccc3[nH]2)cc1)N=Nc1c(O)[nH]c2ccc(Cl)cc12,87.3%
12,Cc1ccc(/C=N/Nc2nc(Nc3ccccc3)nc(-n3nc(C)cc3C)n2)cc1,54.8%
13,O=[N+]([O-])c1ccc(N/N=C(/C(=N/Nc2ccc([N+](=O)[O-])cc2)c2ccccc2)c2ccccc2)cc1,82.5%
14,CCOC(=O)c1c(NC(=O)c2ccc(C(C)C)cc2)sc2c(CN(C)C)c(O)ccc12,82.2%
15,C#Cc1ccc(NC(=O)c2ccc(/C=C/C(=O)c3nccn3C)cc2)cc1,-56% (active)
16,O=C(NCCCCNC(=O)OCc1ccc2c(Cl)cc(Cl)c(O)c2n1)OCc1ccc2c(Cl)cc(Cl)c(O)c2n1,24.6%
17,c1cc2[nH]ncc2cc1-c1nc2ccc3[nH]ncc3c2c2c1CCCC2,12.9%
18,C[C@H](NC(=O)[C@@H](C)N)[C@H](Oc1ccc2c(cnn2-c2ccc(F)cc2)c1)c1ccc2c(c1)OCCO2,83.7%
19,CCN(CC)c1nc(SCc2ccccc2Cl)ncc1C,103%
20,O=S(=O)(NCCCNc1nccc(-c2c(-c3ccc(F)c(O)c3)nc3occn23)n1)c1ccccc1,84.1%

row,SMILES,growth
1,O=C(NCc1ccccc1)Nc1ccccc1CNc1nc(Nc2ccc(OCCN3CCCC3)cc2)ncc1Cl,85.4%
2,C=CCc1c2c(c(OC)c3ccoc13)C(=O)/C(=C/c1ccccc1OC)O2,19.7%
3,COc1ccc(NC(=O)c2sc3nc(C)c(C(=O)/C=C/c4cccc(OC)c4)cc3c2N)cc1,54.6%
4,N#Cc1c(NC(=O)c2ccccc2)sc2c1CCC(=O)C2,5.05% (active)
5,CN(C)CCCn1c2c(c3ncccc3c1=O)C(=O)c1ccccc1-2,54.8%
6,CCOC(=O)Cn1c(O)c(N=Nc2ccc(S(N)(=O)=O)cc2)c2cc(Br)ccc21,77.1%
7,Cc1nc(-c2ccccc2)cc2c(O)c(C(=O)NN)[nH]c(=O)c12,103%
8,O=C(Nn1c2c(sc1=Nc1ccccc1)C(=O)c1ccccc1C2=O)c1cc2ccc1CCc1ccc(cc1)CC2,30.6%
9,CNC(=O)c1c(NC(=O)c2ccc(C(F)(F)F)cc2)sc2c1CCC(=O)C2,-5.25% (active)
10,C#CCOc1cccc(Nc2ncnc3ccc(NC(=O)CCl)cc23)c1,-66.8% (active)
11,CS(=O)(=O)Nc1cc(-c2ccc3ncnc(Nc4ccc5c(cnn5Cc5ccccn5)c4)c3c2)cnc1Cl,76.7%
12,Oc1c(Cl)cc(Cl)cc1/C=N/Nc1nnc(N/N=C/c2cc(Cl)cc(Cl)c2O)c2ccccc12,-20.6% (active)
13,CCn1cc(C(=O)N/N=C/c2cccs2)c(=O)c2cc(F)c(N3CCNC(C)C3)c(F)c21 (stereo not given),89.8%
14,O=C(NNC(=O)c1ccc(-n2cc(-c3ccccc3)nn2)cc1)Nc1ccccc1,97.6%
15,COc1ccc(CC(C#N)c2cc3ccccc3[nH]2)cc1 (stereo not given),87.1%
16,O=C(c1ccc(Cl)cc1)N1CCN(c2ccnc3cc(Cl)ccc23)CC1,98.4%
17,CN1CCN(Cc2ccc3c(NNC(=O)c4ccccc4)nc4cc(F)ccc4n23)CC1,29.9%
18,c1ccc(CNc2c3ccccc3nc3ccccc23)cc1,41.2%
19,N#C/C(=C/c1ccc([N+](=O)[O-])cc1)n1nnc2cc(F)c(F)cc21,93.8%
20,O=C1CNC(c2ccccc2)C(c2ccccc2)N1 (stereo not given),85.2%
